Results from PMC8159961, “Exploring protein hotspots by optimized fragment pharmacophores” (Nature Communications, 2021).

These compounds were tested against thrombin (human, UniProt P00734) (assay: primary screen, binary call; higher = more effect of the substance). Settings: 200 µM; call rule not given here.
Set-up: screenings were carried out in duplicate in one independent experiment
Experimental: Protease inhibitory assays were performed in transparent microtiter plates in a final volume of 200 µL with the use of chromogenic substrates. The reaction rates in the absence and in the presence of the inhibitor were measured; screenings were carried out in duplicate in one independent experiment and Ki values were determined in triplicate in two independent experiments.

| SMILES | Thrombin |
| --- | --- |
| Nc1ccc(-c2ccccc2)cc1C(=O)O | 0 (inactive) |
| NC1CCc2ccccc21 (stereo not shown) | 0 (inactive) |
| c1ccc(Nc2nncs2)cc1 | 0 (inactive) |
| O=C(O)C1CCCN(C(=O)N2CCCC2)C1 (stereo not shown) | 0 (inactive) |
| O=C1CCC(=O)N(c2ccccc2)N1 | 0 (inactive) |
| O=C1NC(=O)/C(=C\c2cccs2)N1 | 0 (inactive) |
| O=C(c1ccncc1)N1CCNCC1 | 0 (inactive) |
| O=C1NC(=O)C2(CCc3ccccc32)N1 (stereo not shown) | 0 (inactive) |
| O=C(O)c1cnc(-c2ccccc2)s1 | 1 (active) |
| O=C(c1ccccc1F)N1CCNCC1 | 0 (inactive) |
| CC(=O)c1ccc2c(c1)CNCC2 | 0 (inactive) |
| O=C1CC(CSc2ccc(Cl)cc2)=NN1 | 0 (inactive) |
| Fc1ccc(CC2CCCNC2)cc1 (stereo not shown) | 0 (inactive) |
| O=C(NC1CC1)c1ccccc1O | 0 (inactive) |
| CC(CN)N1CCc2sccc2C1 (stereo not shown) | 0 (inactive) |
| O=C(Nc1ccccc1)C1CC1 | 0 (inactive) |
| Cn1c(N)nc2ccccc21 | 0 (inactive) |
| N#CCCN1CCc2ccccc21 | 0 (inactive) |
| O=C(O)c1cccc(Nc2ncccn2)c1 | 0 (inactive) |
| N#Cc1ccc2ncsc2c1 | 0 (inactive) |

| SMILES | Thrombin |
| --- | --- |
| O=C(c1ccccc1)N1CCC(CO)CC1 | 0 (inactive) |
| O=C(CN1CCNCC1)c1ccccc1 | 0 (inactive) |
| c1ccc(-c2ccncc2)cc1 | 0 (inactive) |
| CS(=O)(=O)c1ccc(N2CCNCC2)cc1 | 0 (inactive) |
| CCn1cnc2ccccc21 | 0 (inactive) |
| Cc1nccn1Cc1cccc(C#N)c1 | 0 (inactive) |
| N[C@H]1c2ccccc2C[C@H]1CO | 0 (inactive) |
| Oc1nnc(-c2ccccc2)o1 | 0 (inactive) |
| Nc1nnc(-c2cccs2)[nH]1 | 1 (active) |
| Cc1cc(C)c2c(=O)[nH]n(C)c2n1 | 0 (inactive) |
| N#Cc1ccc(C(=O)N2CCOCC2)cc1 | 0 (inactive) |
| CS(=O)(=O)Nc1ccc(C(=O)O)cc1 | 0 (inactive) |
| CCc1ccc(NC2=NCCCS2)cc1 | 0 (inactive) |
| CC(=O)c1ccc2c(c1)CCCN2 | 0 (inactive) |
| NCC1(c2ccccc2)CCOCC1 | 0 (inactive) |
| N#CC1CCS(=O)(=O)C1 (stereo not shown) | 0 (inactive) |
| Fc1ccc2c(C3CCNCC3)c[nH]c2c1 | 0 (inactive) |
| O=C(CN1CCCC1)c1ccccc1Cl | 0 (inactive) |
| O=C(O)C1CCN(c2ncccn2)CC1 | 1 (active) |
| O=C(O)CC1CCC(=O)N1 (stereo not shown) | 0 (inactive) |
